The term AC50 denotes the concentration at which the activity in the assay is half-maximal.

Molecules are shown by their SMILES. “And” between values parts separate entries of the source, which are not always exact repeats. Equal values may be shown once. Among all 16,000 compounds or so, about 5,100 (32%) were called active. Inconclusive results (about 25%) are left out. The list shows a part of the results. A number with no mark means an inactive call. The call rests on the fitted dose curve; in most records, active means well fitted curve in the direction sought with a large enough effect; inconclusive means small, poorly fitted or top-dose-only effect, or effect the other way; inactive means no such curve, though single readings can be large or run the other way. Square brackets hold non-standard residues; d marks the D form. Peptide text beside a SMILES is read from it. * marks the point of attachment. ξ: configuration not given here. Cbz = O=C(OCc1ccccc1)*; PhAc = O=C(Cc1ccccc1)*; OBn = c1ccc(CO*)cc1; ξA = CC(N)C(=O)O
On the % scale 0 is the no-effect control and ±100 the full control effect.

For the experiment, the target named is Cytochrome P450 3A4 (Homo sapiens) (UniProt P08684). As to the kind of experiment: Cytochrome panel assay with activity outcomes. Conditions: recombinant CYP, pro-luciferin dealkylation, luminescence, p450-cyp3a4; series mostly up to 57.1 µM; activity, negative = inhibition: at the top concentration.
Sequence of Cytochrome P450 3A4 (Homo sapiens) (P08684 whole entry, looked up): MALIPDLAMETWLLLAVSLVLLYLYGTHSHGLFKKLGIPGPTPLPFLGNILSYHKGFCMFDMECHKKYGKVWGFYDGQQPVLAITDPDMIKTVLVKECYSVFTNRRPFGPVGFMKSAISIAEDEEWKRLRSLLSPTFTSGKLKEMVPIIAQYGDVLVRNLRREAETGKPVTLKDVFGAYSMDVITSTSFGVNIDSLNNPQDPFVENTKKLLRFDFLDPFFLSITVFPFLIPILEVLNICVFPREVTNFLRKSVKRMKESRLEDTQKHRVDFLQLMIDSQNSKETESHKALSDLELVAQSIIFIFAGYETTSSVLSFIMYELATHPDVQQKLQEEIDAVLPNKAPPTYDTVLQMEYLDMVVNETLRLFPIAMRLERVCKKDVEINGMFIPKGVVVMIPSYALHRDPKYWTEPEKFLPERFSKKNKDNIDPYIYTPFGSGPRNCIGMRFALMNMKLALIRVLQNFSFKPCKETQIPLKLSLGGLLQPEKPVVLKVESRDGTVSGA
Turning to `Cc1sc(=NC(=O)c2ccco2)n(C)c1-c1ccc(F)cc1`, the “activity, negative = inhibition” value was 25.2%.

`C[N+](C)(C)CCCCCNCC12CC3CC(CC(C3)C1)C2`: the “activity, negative = inhibition” value was -10.3%.

As for `c1cc(NNc2cccc(-c3nn[nH]n3)c2)cc(-c2nn[nH]n2)c1`, the “activity, negative = inhibition” value is -11.1% [at 11.4 µM].

As for `Cc1cccc(-c2c3c(=O)n(C)c(=O)n(C)c3cn2C2CCCCC2)c1`, the AC50 was 7.94 µM (active).

As to `CCOc1ccccc1Nc1ccc(N)cc1S(=O)(=O)O`, the activity, negative = inhibition was -9.59% [at 11.4 µM].

Take `O=C(CSc1nnc2c3ccccc3c3ccccc3c2n1)Nc1ccccc1`: the activity, negative = inhibition was 1.75% [at 2.29 µM].

In the case of `Cc1ccc(N(C(=O)Cn2nnc(-c3ccc(F)cc3)n2)C(CC(C)C)C(=O)NCC2CCCO2)cc1` (configuration not stated), the AC50 is 14.1 µM (active).

Consider `COc1ccc2c(c1)C(=O)N(c1ccccc1)C(=O)C2`, for which the AC50 was 2.24 µM (active).

For `CC(C)=C[C@H]1[C@@H](C(=O)Oc2ccccc2C(C)C)C1(C)C`, the activity, negative = inhibition was -13.1% [at 11.4 µM].

Regarding `C/C(=N\Nc1ccc([N+](=O)[O-])cc1)c1cccc(N)c1`, the AC50 is 3.55 µM (active).

Consider `N#CC(=C(/N)Sc1ccccc1N)/C(C#N)=C(/N)Sc1ccccc1N`, for which the AC50 was 316 nM (active) and 3.16 µM (active).

With `COc1ccc([C@@H](C)c2cc3c(cc2O)OCO3)cc1`, the AC50 was 2.51 µM (active).

Regarding `CCOc1ccc2c(ccc(/C=C\c3cc(C)c4cccnc4c3O)[n+]2C)c1`, the activity, negative = inhibition is -23.9% [at 11.4 µM].

On to `COC(=O)CNC(=O)C(C)NC(=O)CNC(=O)OCc1ccccc1` (stereo not drawn) (Cbz-Gly-[ξA]-Gly-OMe), for which the activity, negative = inhibition was -0.615% [at 2.29 µM].

With `O=C1OCCC=C1[C@@H](O)CCc1ccccc1`, the activity, negative = inhibition was -19.7% [at 11.4 µM].

In the case of `COC(=O)NCC(c1cccnc1)N1CCN(c2ccccc2OC)CC1` (configuration not stated), the AC50 is 12.6 µM (active).

For the molecule `N/C(=N\c1nc2ccccc2o1)NC(=O)c1ccccc1F`, the “activity, negative = inhibition” value was -22.5%.

Consider `O=C(Nc1ccc2oc(-c3ccccc3F)nc2c1)c1ccc2c(c1)OCCO2`, for which the AC50 was 3.16 µM (active).

`CS(=O)(=O)Nc1cccc(-c2nc(N3CCNCC3)c3ccccc3n2)c1`: the “activity, negative = inhibition” value is -27.7%.

With `O=c1cc(-c2ccccc2)[nH]c2nc(Cl)ccc12`, the “activity, negative = inhibition” value was -5.23%.

Consider `CC(C)OC(=O)CC12CN(C)CC(CC(=O)OC(C)C)(CN(C)C1)C2=O`, for which the activity, negative = inhibition was 15.3% [at 2.29 µM].

With `COc1ccc([C@@H](Nc2ncccn2)c2cc3c(cc2O)OCO3)cc1`, the AC50 was 2.51 µM (active).

As for `Cn1c(C[C@@H](O)c2nc3ccccc3n2C)nc2ccccc21`, the activity, negative = inhibition is -14.4% [at 11.4 µM].

On to `O=C(O)c1cc(C(=O)C(=O)c2cc(C(=O)O)c(O)c3ccccc23)c2ccccc2c1O`, for which the activity, negative = inhibition was -22.6% [at 11.4 µM].

`Cc1noc(C)c1-c1nc(Nc2ccccc2)c2ccccc2n1`: the AC50 is 6.31 µM (active).

Regarding `CN(C)c1ncc2nc(-c3ccc(F)cc3)c(=O)n(C)c2n1`, the “activity, negative = inhibition” value is 18.7%.

For `Cc1nn(-c2ccccc2)c(Cl)c1C(=O)Nc1c(C)n(C)n(-c2ccccc2)c1=O`, the “activity, negative = inhibition” value was -15.6%.

For `CNCCCCCCCCSc1nc(C(C)C)ccc1C(=O)c1cccs1`, the AC50 is 2.51 µM (active).

Turning to `COc1ccc(C2CC(C(F)(F)F)n3nc(C(=O)N(C)Cc4cn(C)nc4C)c(Cl)c3N2)cc1` (configuration not stated), the AC50 is 2.51 µM (active).

With `O=C(c1ccco1)N1CCC2(CC1)CCN(c1ccccc1)CC2`, the “activity, negative = inhibition” value is 27.4%.

Consider `FC(F)(F)c1ccccc1-c1nccc(NCCN2CCOCC2)n1`, for which the AC50 was 15.8 µM (active).

For the molecule `CCOC(=O)N1CCN(C(=O)c2cc(-c3ccc(F)cc3)[nH]c2C)CC1`, the AC50 was 11.2 µM (active).

Regarding `CCN(CC)CCOc1ccc(Cc2ccccc2)cc1`, the “activity, negative = inhibition” value was 4.64%.

In the case of `N[C@H](CCCC(=O)O)C(=O)O`, the “activity, negative = inhibition” value is -2.17%.

As for `COc1ccc(NC(=O)c2ccc(-n3cccn3)nc2)c(OC)c1`, the “activity, negative = inhibition” value is -25.9%.

On to `COc1cc(CNCCN2CCOCC2)ccc1OCc1ccccc1Cl`, for which the AC50 is 15.8 µM (active).

As for `N#Cc1cccc(-c2nc(NCc3cccs3)c3ccccc3n2)c1`, the AC50 was 3.98 µM (active).

Consider `O=c1c2ccccc2nc2n1C(CSCc1cccc(C(F)(F)F)c1)CS2` (configuration not stated), for which the AC50 is 4.47 µM (active).

Consider `COc1cccc(Cn2c(=O)c(-c3ccccc3)nc3cnc(N4CCNCC4)nc32)c1`, for which the AC50 was 20 µM (active).

For `CO/N=C(/C)CCC(=O)OC[C@@H]1O[C@H](C#Cc2ccccc2)C=C[C@@H]1Oc1ccc(C)cc1`, the AC50 was 3.98 µM (active).

As for `Cn1cc([N+](=O)[O-])c(C(=O)Nc2cc(Oc3cccnc3)cc([N+](=O)[O-])c2)n1`, the AC50 is 0.501 µM (active).

On to `O=C(CNC(=O)Cc1ccccc1)NCC(=O)OCc1ccccc1` (PhAc-Gly-Gly-OBn), for which the “activity, negative = inhibition” value is -26.1%.

Regarding `CC(=O)Nc1cccc(N2C(=O)CCC2=O)c1`, the “activity, negative = inhibition” value was -4.58%.

With `CO[C@H]1COC(=O)C/C=C\[C@@H](C)COC(=O)[C@H]2CCCN2C(=O)C/C=C\[C@H]1C`, the “activity, negative = inhibition” value was -22.4% [at 11.4 µM].

Take `Cc1ccc(N2C(=O)c3n[nH]c(C)c3C2c2ccccn2)cc1` (configuration not stated): the AC50 is 14.1 µM (active).

In the case of `Cc1ccc(S(=O)(=O)Nc2ccc(=O)n(Cc3ccc(Cl)c(Cl)c3)c2)cc1`, the AC50 is 3.16 µM (active).

With `O=C(Nc1cccc(F)c1)N1CC[C@@]2(CCCN(C(=O)c3cc(C(F)(F)F)cc(C(F)(F)F)c3)C2)C1`, the AC50 is 15.8 µM (active).

The values are drawn from PubChem BioAssay AID1851 (National Center for Advancing Translational Sciences (NCATS), 2009).
